MARV entry inh – qHTS for inhibitors of binding or entry into cells for Marburg Virus. Marburg virus pseudotyped entry inhibition, cell reporter. Potency, µM (highest dose often 37.8 µM), for the others: top-dose activity change, negative = inhibition, hits mostly inhibitors. hit rate 1.8% among 300,000; calls by dose curve; tested in HEK293 cells; further: potency means the concentration at half of the fitted maximal effect
VACV Venus inh – qHTS for Stage-Specific Inhibitors of Vaccinia Orthopoxvirus: Venus Reporter Primary qHTS; Vaccinia virus Venus reporter expression, fluorescence; Potency, µM (titrated, usually from 36.5 µM), for inactives: top-dose activity change, negative = inhibition, hits mostly inhibitors; hit rate 0.46% among 330,000; calls by dose curve; tested in A549 cells; further: potency means the concentration at half of the fitted maximal effect; nearly all actives have a fitted effect of over 30% in size
Vaccinia mCherry – qHTS for Stage-Specific Inhibitors of Vaccinia Orthopoxvirus: mCherry Reporter Primary qHTS | Vaccinia virus mCherry reporter infection, fluorescence | AID 720579, 2013 | Potency, µM (top dose mostly 36.5 µM), for the others: at the top dose activity change, negative = inhibition, actives largely listed as inhibitors | hit rate 0.63% among 310,000; calls by dose curve; tested in A549 cells; further: potency means the concentration at half of the fitted maximal effect; nearly all actives have a fitted effect of over 35% in size
Lassa entry inh – qHTS for Inhibitors of binding or entry into cells for Lassa Virus; Lassa virus pseudotype entry inhibition, cell reporter; Potency, µM (highest dose often 37.9 µM), for the others: top-dose activity change, negative = inhibition, actives largely listed as inhibitors; hit rate 1.2% among 300,000; calls by dose curve; tested in HEK293 cells; further: potency means the concentration at half of the fitted maximal effect; nearly all actives have a fitted effect of over 50% in size
HCMV antiviral – qHTS Assay for inhibitors of the human cytomegalovirus (HCMV). HFF cells, HCMV-luciferase reporter, 72 h; active compounds read low. activity change, negative = inhibition, % at 57.5 µM. hit rate 4.5% among 410,000. AID 1259415, 2018; in the data active means activity change below about -60%; inconclusive means no clear call, values can overlap the other calls; inactive means above about -39%
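Luciferase read-out from HCMV-luciferase-infected HFFs (MOI 1 PFU/cell) 72 h post infection at 37C; compounds added after 16 h cell attachment; activity normalized between buffer-only basal and Salinomycin (10uM) inhibitor controls.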
FMDV inh – High Throughput Screening for Foot and Mouth Disease Virus Antivirals; Potency, µM (top dose mostly 57.9 µM), for the others: top-dose activity change, negative = inhibition, hits mostly inhibitors; AID 1159524, 2015; FMDV antiviral cell-based qHTS; hit rate 1.2% among 410,000; calls by dose curve; tested in HEK293T cells; further: read-out not given here; potency means the concentration at half of the fitted maximal effect; nearly all actives have a fitted effect of over 45% in size
* = called active by the depositor; i = inactive; ? = inconclusive; nt = not tested or not shown; ! = a repeat was not active; [ ] = another dose, or the depositor's remark. Compounds with a hit are over-represented: about 6.5% of the library has one in this group of screens. On the % scale 0 is the no-effect control and ±100 the full control effect.

SMILES | MARV entry inh | VACV Venus inh | Vaccinia mCherry | Lassa entry inh | HCMV antiviral | FMDV inh
CCCn1nc(-c2ccccc2)c2nc3ccccc3nc21 | 12.7% | -22.7% | nt | -13.2% | -6.1 | 1.1%
O=C(NCCc1csc(-c2ccc(C(F)(F)F)cc2)n1)c1ccc(F)c(F)c1 | nt | -11.6% | -16.2% | -26.2%[46.1 µM] | -63.4* | 20µM*
O=C1c2ccccc2C(=O)N1CSc1nnc2c3ccccc3n(CCc3ccccc3)c2n1 | 27.0% | ? | nt | 4.2% | nt | ?
CCOc1ccc(CCNC(=O)C2CCN(Cc3nc(-c4ccccc4C)oc3C)CC2)cc1OCC | -16.0%[46.1 µM] | ? | ? | -7.6%[46.1 µM] | 11.1 | ?
Cc1cccc(C(=O)N2CCc3cc(CNC(=O)c4ccc(Br)o4)ccc32)c1 | nt | -27.3% | -26.0% | ? | -66.6* | 6.1%
O=[N+]([O-])c1ccccc1OCC(O)CNC1CCCC1 (stereo unspecified) | nt | -2.7% | ? | nt | 5.1 | 3.1%
O=C1c2cccc3cc([N+](=O)[O-])cc(c23)C(=O)N1/N=C/c1ccc(O)cc1O | -16.9%[46.1 µM] | 157.9% | 124.9% | ? | -78.5* | ?
COc1ccc(OC)c2c(/C=C/c3c(C)[nH]c4ccccc34)ccnc12 | nt | -21.5% | 12.6µM* | nt | nt | nt
O=C(CSc1ccccc1F)Nc1ccc2c(c1)OCO2 | 0.0% | -8.7% | i | -4.1% | 18.3 | 81.6%
COCCC1CCCCN1Cc1nc(N2CCCCC2)c2cc(OC)c(OC)cc2n1 (stereo unspecified) | nt | -1.4% | -14.7% | nt | nt | -3.3%
COc1ccccc1C(=O)Nc1ccc(Oc2nnc(-c3ccc(C)cc3)c3ccccc23)cc1 | -26.3% | -6.5% | -9.5% | -5.6% | -69.6* | -21.8%
Cc1c(C(=O)N2CCC(C(=O)Nc3ccc(F)cc3)CC2)sc2nc[nH]c(=O)c12 | nt | -12.6% | i | -8.9%[46.1 µM] | -25.4 | -8.3%
O=C1Nc2ccccc2/C1=N/N=C/c1ccc(-c2ccc([N+](=O)[O-])cc2)o1 | nt | nt | nt | nt | -82.6* | 0.4%
COc1cc(/C=C(/NC(=O)c2ccccc2)C(=O)Nc2ccc(O)cc2)c([N+](=O)[O-])cc1OC | -13.6% | -3.9% | -9.5% | ? | -73.2* | 0.0%
c1ccc(Sc2ncnc3ccccc23)cc1 | -12.7%[14.2 µM] | -15.1% | ? | 27.3% | -73.8* | 9.0%
COc1ccccc1Oc1ccc(NC(=O)c2ccccc2C)cc1 | nt | ? | ? | nt | -5.2 | 36.4%
CC1(C)CC(=O)C=C(N2CCN(C3=CC(=O)CC(C)(C)C3)CC2)C1 | 2.4% | nt | nt | nt | nt | nt
O=C(/C(=C/O)N=Nc1ccc(Cl)cc1)c1ccncc1 | ? | ? | nt | ? | -6.2 | 31.6µM*
O=C(Nn1cnnc1)c1ccccc1Cl | 2.7%[46.1 µM] | -10.4% | -12.2% | 18.9%[46.1 µM] | 27.0 | 2.2%
COCCCNC(=O)N1c2ccccc2Sc2ccccc21 | 19.4%[46.1 µM] | -18.4% | -13.1% | 3.2%[46.1 µM] | 49.1 | -3.0%
CC1CCN(c2ccccc2NC(=O)c2ccc([N+](=O)[O-])o2)CC1 | -10.9%[46.1 µM] | 9.4% | 14.1% | nt | -9.7 | -2.0%
CCOC(=O)c1cccn1C1C(=O)N(Cc2ccc(C(F)(F)F)cc2)c2ccc(OC(F)(F)F)cc21 (stereo unspecified) | nt | nt | nt | nt | -13.1 | nt
CN(Cc1cccc2cnccc12)C(=O)c1cc(COc2ccc(F)cc2F)on1 | nt | nt | nt | nt | -60.1* | ?
C=C(C)COc1ccc(-c2[nH]ncc2-c2ccc(OC)cc2)c(O)c1 | nt | nt | nt | nt | -70.5* | -12.5%
CCN1CCc2c(sc(-n3cccc3)c2C(C)NC(=O)Nc2cc(Cl)c(OC)cc2OC)C1 (stereo unspecified) | nt | -6.3% | -9.5% | 2.5%[46.1 µM] | 20.7 | 1.5%
SMILES | MARV entry inh | VACV Venus inh | Vaccinia mCherry | Lassa entry inh | HCMV antiviral | FMDV inh
Cc1ccc(/C=N/NC(=O)CSc2nc3ccccc3c(=O)n2-c2ccccc2)s1 | 5.3% | -3.4% | -10.3% | 1.8% | 9.7 | -2.2%
COc1cc2[nH]c(=O)n(Cc3ccc(C(=O)NCc4ccccc4)cc3)c(=O)c2cc1OC | 4.7%[46.1 µM] | -11.7% | ? | -10.4%[46.1 µM] | -0.5 | -14.8%
CCOC(=O)N=Nc1c(O)n(CC(=O)OC)c2ccccc12 | 5.4%[46.1 µM] | -12.3% | -5.2% | 16.7% | 14.3 | -4.9%
COc1ccccc1NC(=O)CSc1nncn2c1cc1sccc12 | nt | -29.5% | ? | 10.0%[46.1 µM] | ? | -14.8%
CC(C)CNc1c2c(nc3ccccc13)CCC2 | ? | ? | -28.5% | ? | -68.2* | ?
O=C(CN1CCOCC1)Nc1cc(C(F)(F)F)ccc1Cl | ? | -8.4% | -3.2% | 2.5% | -66.1* | -21.6%
CC(C)c1cc(CNC(=O)C2CCC(=O)N(CCc3ccc(Cl)cc3)C2)on1 (stereo unspecified) | nt | nt | nt | nt | -0.3 | -27.5%
O=C(CN1CCCCCC1)Nc1cc(C(F)(F)F)ccc1Cl | -5.5% | -6.6% | -11.2% | -6.0% | ? | -17.8%
O=C(NCc1cccs1)C(=O)c1cn(CC(=O)N2CCOCC2)c2ccccc12 | 0.7%[46.1 µM] | -6.7% | i | 10.9% | -95.5* | 7.7%
Cc1cccc(NC(=O)C(c2ccccc2)N2Cc3ccccc3C2=O)c1C (stereo unspecified) | nt | -6.6% | i | -0.6%[46.1 µM] | -73.8* | 15.7%
CCOC(=O)C1=C(C)NC(C)=C(C(=O)OC)C1c1cccc([N+](=O)[O-])c1 (stereo unspecified) | 2.51µM*! | -20.2% | -6.3% | ? | ? | -23.9%
Cc1ccc(NC(=O)c2cc(S(=O)(=O)N3CCOCC3)c(Cl)cc2Cl)cc1 | nt | -29.4% | ? | ? | ? | 25.1µM*
N=c1n(Cc2ccc(Cl)cc2)c2ccccc2n1CC(O)COc1ccccc1 (stereo unspecified) | ? | ? | 28.2µM* | ? | -102.4* | ?
CCc1ccc(NC(=O)c2sc3nc(C)nc(N4CCN(c5ccccn5)CC4)c3c2C)cc1 | 10µM* | -0.4% | -3.3% | 12.2%[46.1 µM] | ? | 2.24µM*
Cc1c(Cl)cccc1NC(=O)c1ccccc1-c1ccccc1C(=O)O | nt | nt | nt | nt | -1.5 | -9.5%
CC(OC(=O)c1ncc(Cl)c(Cl)c1Cl)C(=O)NC1CCCCC1C (stereo unspecified) | ? | -8.8% | -12.3% | -19.5% | -25.0 | 0.0%
COc1ccc(/C=C/CN2CCCC(C(=O)c3ccc(OC)c(F)c3)C2)cc1 (stereo unspecified) | 10µM* | -4.4% | -20.4% | nt | -18.5 | ?
O=C(Cn1cc(C(F)(F)F)ccc1=O)N/N=C/c1ccccc1O | nt | -24.9% | 15.8µM* | nt | -20.6 | 1.7%
CC(C(=O)Nc1ccccc1-c1ccccc1)N1CCN(C(=O)c2ccccc2)CC1 (stereo unspecified) | ? | -29.1% | i | ? | ? | -15.5%
